# Screening data (PubChem BioAssay)
# The sample as a whole holds a higher share of hits than the screen did.
# Pf Dd2 growth: qHTS Primary assay for Inhibitors of Plasmodium falciparum Dd2 growth in vitro. P. falciparum Dd2 growth, SYBR Green, 72 h. Potency, µM (series often up to 28.9 µM), for the others: at the highest dose activity, negative = inhibition, usual class: inhibitors. hit rate 4.3% among 120,000. AID 1347417, 2020; active = well fitted inhibition curve with a large enough effect;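 note: plate controls were DMSO vehicle for no effect and reference drug for full effect; nearly all actives have a fitted effect of over 65% in size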
#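 Infected erythrocytes (Dd2, 0.3% parasitemia, 2.5% hematocrit final) are added to compound in RPMI-1640/Albumax II medium, grown 72 h at 37C in low oxygen, then lysed with saponin/Triton-X containing SYBR Green and read by fluorescence.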
# The depositor's hits bear a star; i = inactive; [ ] = dose if it differs, or a comment. Potency is the fitted concentration of half-maximal effect.
SMILES,Pf Dd2 growth
CC(=O)N1CCc2nc(-c3ccc(Cl)cc3)nc(-c3ccccc3)c2C1,-16%
CCc1c(C)c(C#N)c2nc3ccccc3n2c1Nc1cccc(C(F)(F)F)c1,2.2µM*
COC(=O)c1cc(CN2CCCC(O)(CN(C)C)C2)ccc1O (configuration not stated),-20%
Cc1ccc(C)c(C(=O)N2CCC(n3cnnc3C3CC3)CC2)c1,-7%
CCN(Cc1ccccc1)C(=O)C1CCCN(C(=O)c2cccnc2)CCC(=O)NCC1 (configuration not stated),-5%
COC(=O)N1CCC(c2nn(-c3ccc(F)cc3)c(=O)[nH]2)CC1,i
CCOc1ccccc1CNC(=O)c1cc2sc(C)c(CN3CCOCC3)c2[nH]1,i
Cc1cccc(NC(=O)N2CCC(Cc3nc(-c4ccccc4)n[nH]3)CC2)c1,1.6µM*
O=C1Nc2ccccc2CC12CCN(Cc1cccnc1)CC2,-13%[44.1 µM]
O=C1CCN(S(=O)(=O)c2ccccc2)CCCCCCN1,22%
CN1C(=O)c2ccccc2Sc2ccc(NC(=O)N3CCN(c4ccccc4F)CC3)cc21,13µM*
O=c1n(-c2ccc([N+](=O)[O-])cc2)nc2n1CCN([S+](=O)([O-])c1cccc(C(F)(F)F)c1)C2,-1%
COCCNC(=O)[C@@H]1C[C@H](Oc2ccccc2)CN1C(=O)C1CCC1,7%
NC(=O)[C@@H]1CN(C(=O)c2ccccc2F)C[C@H]1COc1ccccc1,9%
O=C([C@H]1C[C@H](Oc2cccnc2)CN1C(=O)c1nccc2ccccc12)N1CCOCC1,-6%
COC(=O)c1ccc2nc(C[C@@H]3C[C@@H](C(C)C)[C@H](CNCc4ccc(OC)cc4O)C=C3C)[nH]c2c1,-7%
Cc1cc(C)n2nc(C(=O)NCC3COc4ccccc4C3)cc2n1 (configuration not stated),-5%
COC1C(=O)N(CC2CC2)C12CCN(S(=O)(=O)c1c(C)nn(C)c1C)CC2 (configuration not stated),-1%
NC(=O)[C@@H]1C[C@H](Oc2cccnc2)CN1C(=O)C1CCCCC1,10%
CCC(CC)c1cc([C@H]2CN3CC[C@H]2C[C@@H]3CNC(=O)c2cccs2)nc(-c2ccncc2)n1,0.25µM*
CNCc1ccc(OC)cc1,-2%[44.1 µM]
Cc1ccc(-n2cccc2CC(=O)N2CCCC2)cc1,-16%
COc1cccc(CC(=O)N2[C@@H]3CC[C@H]2CC(NC(=O)c2cnc(C)cn2)C3)c1 (some centres not stated),4%
COc1ccccc1Oc1ncccc1CNC(=O)c1csc(C)n1,-7%
N#Cc1ccc(CN2CCC(N3CCCOC3=O)CC2)cc1,13%
SMILES,Pf Dd2 growth
COC(=O)C1=CN(CC(=O)NCc2ccccc2F)S(=O)(=O)N=C1C,47%
CCOc1ccc(NC(=O)c2cn(C)c(=O)c3cc(OC)c(OC)cc23)cc1,21%
O=C(NCc1cccc(Cl)c1)C(=O)Nc1ccc2nc3n(c(=O)c2c1)CCCCC3,29%
COc1ccc(/C=C/c2nc(C#N)c(N3CCCCCC3)o2)cc1OC,-15%
O=C(c1ccccc1Cl)N1CCN(c2cc(C(F)(F)F)ncn2)CC1,-13%
CCCc1cnc(C)nc1N1CCC(c2nnc(CN(C)C)n2CC)CC1,-18%
COc1cc2c(cc1OCc1ccccc1)NC(=O)C21CCN(c2ncccn2)CC1,4.5µM*
O=C(Nc1ccc(-c2nc3cc(NC(=O)c4ccc(F)cc4)ccc3o2)cc1)c1ccc(F)cc1,1%
COc1ccc(C2(C(=O)N3CCC(Cc4nc(-c5ccccc5)no4)CC3)CC2)cc1,i
Cc1nnc(-c2cc(-c3ccc([S+](C)(=O)[O-])cc3)ccn2)n1CCN1CCOCC1,-19%[44.1 µM]
O=c1c2ccccc2nc2sc(Nc3cccc(C(F)(F)F)c3)nn12,-11%
O=C(NCc1ccccc1)c1cc2c(s1)CCN(C(=O)c1ccccc1)C2,0%
N#Cc1ccc(CN2CCC3(Cc4ccccc4CNC3=O)C2)cc1 (configuration not stated),5%
CC1CCN(C(=O)C2CCN(c3nc(-c4ccccc4)nc4c3CCC4)CC2)CC1,1%
COc1ccc(NC(=O)c2cc3n(n2)CC(c2ccc(Cl)cc2)OC3)c(OC)c1 (configuration not stated),i
CCCN1CCC2(CCN(C(=O)c3ccc(F)cc3)CC2)Oc2ccccc21,i
Cc1nnc(N2CCC(C(=O)NCCc3ccccc3)CC2)c2nn(-c3ccccc3)c(C)c12,-16%
CCc1ccc(C(=O)c2cn(Cc3ccc(F)cc3)c3cc(OC)c(OC)cc3c2=O)cc1,11µM*
C=CCNC(=O)c1coc(COc2ccc3c(c2)C(c2cccc(F)c2)N(C(=O)C2CC2)CC3)n1 (configuration not stated),-12%
Cc1nc(-c2ccc(N(C)C)cc2)cc([C@H]2CN3CC[C@H]2C[C@@H]3COC(=O)Nc2ccc(C(C)C)cc2)n1,4µM*
CCn1c2c(c(=O)n3ncc(C(=O)N4CCN(c5ccc(C(C)=O)cc5)CC4)c13)CN(Cc1ccc(OC)cc1)CC2,10µM*
CCOC(=O)c1cc(-c2ccc(OC)cc2)nn1Cc1ccccc1,-1%
COc1ccc2[nH]cc(CCNC(=O)C3CCCN(C(C)=O)C3)c2c1 (configuration not stated),-9%
CCOc1ccccc1CN1CCC2(CCN(C(=O)Nc3ccccc3)CC2)Oc2ccccc21,7.1µM*
COc1ccc(-c2cc([C@H]3CN4CC[C@H]3C[C@@H]4CNC(=O)N3CCOCC3)nc(C)n2)cc1OC,-3%
SMILES,Pf Dd2 growth
CCC1CN(C(=O)N2CCC(C(=O)NCCC3=CCCCC3)CC2)c2cc(C)ccc2O1 (configuration not stated),13µM*
Cc1cc(C)cc(NC(=O)N2CCC3(CCNC(=O)CC3)CC2)c1,-21%
O=C(Cc1ccccc1)N1Cc2ccccc2CC2(CCCN2Cc2ccncc2)C1 (configuration not stated),8.9µM*
COc1ccc(/C=C/C(=O)Nc2ccc3nc(N4CCCCC4)cc(C)c3c2)cc1OC,4µM*
O=C(Nc1ccc(F)cc1F)N1CCC(Oc2ncccc2C(=O)N2CCCCC2)C1 (configuration not stated),4%
CN1CCC(NC(=O)c2cccc3c2CCN3C(=O)Nc2ccccc2)CC1,i
CCn1c2c(c(=O)n3ncc(C(=O)Nc4ccc(C(=O)OC)cc4)c13)CN(Cc1ccc(OC)cc1)CC2,10µM*
CC(C)CC(=O)NCCC1CCN(C(=O)Nc2ccccc2)CC1,-13%
COc1ccccc1NC(=O)C1=C(C)Nc2nc3ccccc3n2C1c1cccc(OC)c1OC (configuration not stated),i
O=C(Cn1nc2c(cc1=O)CCCC2)NCC1CCOCC1,8%
CC(C)n1cnnc1CN(C)Cc1cn(-c2ccccc2)nn1,-14%
COC[C@H]1CCCN1[C@@H]1[C@H](O)[C@H](CO)O[C@@H]1CN(Cc1cccc(Cl)c1)Cc1cccc(Cl)c1,0.71µM*
CC(C)n1cc(CN2CCCCCNC(=O)[C@@H]3CCC[C@@H]32)c2ccccc21,i
